Common to all, as to experiment: cell viability of combination (% of vehicle); higher = less cytotoxic
Holding throughout (details): 1 µM; 72 h; partner dose: 10 nM

Experiment [1] has as its system HCI01 (cells of a triple-negative basal-like breast cancer xenograft). On the procedure:
(§1)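 PDX cells were treated for 72 h with each drug at 1 µM plus carfilzomib (10 nM; 100 nM for WHIM2). Luciferase viability is expressed as percent of vehicle.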

Experiment [2] relates to UCD52 (cells of a triple-negative basal-like breast cancer xenograft). On the procedure: as §1
A further experiment has as its system WHIM30 (cells of a triple-negative basal-like breast cancer xenograft). The method, then: as §1
The subject of experiment [3] is HCI01. On the procedure: (§2)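 PDX cells were treated for 72 h with each drug at 1 µM plus afatinib (10 nM; 1 µM for WHIM30). Luciferase viability is expressed as percent of vehicle.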
The source holds these as a separate data set.

Experiment [4] relates to UCD52. On the procedure:
as §2
This is another data set of the same source.

For another experiment, the system named is WHIM2 (cells of a triple-negative basal-like breast cancer xenograft). The method, then:
as §2

As for `Clc1ccc(COC(Cn2ccnc2)c2ccc(Cl)cc2Cl)cc1.O=[N+]([O-])O` (stereo unspecified) [Econazole nitrate] + CC(C)C[C@H](NC(=O)[C@H](CCc1ccccc1)NC(=O)CN1CCOCC1)C(=O)N[C@@H](Cc1ccccc1)C(=O)N[C@@H](CC(C)C)C(=O)[C@@]1(C)CO1 [Carfilzomib], the “cell viability of combination” value was found to be 89.1 in the experiment on HCI01 [1], 59.8 with UCD52 [2] and 17.7 in the experiment on WHIM30.
In the case of `C=C1C(=CC=C2CCCC3(C)C2CCC3C(C)CCCC(C)C)CC(O)CC1O` (stereo unspecified) [Alfacalcidol] + CN(C)C/C=C/C(=O)Nc1cc2c(Nc3ccc(F)c(Cl)c3)ncnc2cc1O[C@H]1CCOC1 [Afatinib], the “cell viability of combination” value with HCI01 [3] was 42.1; in the experiment with UCD52 [4], 50; with WHIM2 it was 34.4.
The corresponding values for `CC(C)c1nc(CN(C)C(=O)NC(C(=O)NC(Cc2ccccc2)CC(O)C(Cc2ccccc2)NC(=O)OCc2cncs2)C(C)C)cs1` (stereo unspecified) [Ritonavir] + CN(C)C/C=C/C(=O)Nc1cc2c(Nc3ccc(F)c(Cl)c3)ncnc2cc1O[C@H]1CCOC1 [Afatinib] are 49.1, 62.5 and 49.
For `COc1cccc2c1C(=O)c1c(O)c3c(c(O)c1C2=O)CC(O)(C(=O)CO)CC3OC1CC(N)C(O)C(C)O1.Cl` (stereo unspecified) [Doxorubicin (Adriamycin) HCl] + CC(C)C[C@H](NC(=O)[C@H](CCc1ccccc1)NC(=O)CN1CCOCC1)C(=O)N[C@@H](Cc1ccccc1)C(=O)N[C@@H](CC(C)C)C(=O)[C@@]1(C)CO1 [Carfilzomib], the “cell viability of combination” value worked out at 60.9 with HCI01 [1], 30.2 with UCD52 [2] and 7.61 with WHIM30.
The matching figures for `CNC1CCC(c2ccc(Cl)c(Cl)c2)c2ccccc21.Cl` (stereo unspecified) [Sertraline HCl] + CC(C)C[C@H](NC(=O)[C@H](CCc1ccccc1)NC(=O)CN1CCOCC1)C(=O)N[C@@H](Cc1ccccc1)C(=O)N[C@@H](CC(C)C)C(=O)[C@@]1(C)CO1 [Carfilzomib]: 72.1, 61.1 and 11.
Turning to `CC(C)C(=O)OCC(=O)[C@@]12O[C@H](C3CCCCC3)O[C@@H]1C[C@H]1[C@@H]3CCC4=CC(=O)C=C[C@]4(C)[C@H]3[C@@H](O)C[C@@]12C` [Ciclesonide] + CC(C)C[C@H](NC(=O)[C@H](CCc1ccccc1)NC(=O)CN1CCOCC1)C(=O)N[C@@H](Cc1ccccc1)C(=O)N[C@@H](CC(C)C)C(=O)[C@@]1(C)CO1 [Carfilzomib], the results for the “cell viability of combination” value with HCI01 [1], with UCD52 [2] and in the experiment on WHIM30 were 108, 88.6 and 31.2, respectively.
The corresponding values for `C#Cc1cccc(Nc2ncnc3cc(OCCOC)c(OCCOC)cc23)c1` [Erlotinib] + CC(C)C[C@H](NC(=O)[C@H](CCc1ccccc1)NC(=O)CN1CCOCC1)C(=O)N[C@@H](Cc1ccccc1)C(=O)N[C@@H](CC(C)C)C(=O)[C@@]1(C)CO1 [Carfilzomib] are 66.8, 49.1 and 27.4.
The matching figures for `Nc1c(CC(=O)[O-])cccc1C(=O)c1ccccc1.O.[Na+]` [Amfenac Sodium Monohydrate] + CC(C)C[C@H](NC(=O)[C@H](CCc1ccccc1)NC(=O)CN1CCOCC1)C(=O)N[C@@H](Cc1ccccc1)C(=O)N[C@@H](CC(C)C)C(=O)[C@@]1(C)CO1 [Carfilzomib]: 76.5, 66.3 and 23.7.
As to `CN(C)CC=CC(=O)Nc1cc2c(Nc3ccc(F)c(Cl)c3)ncnc2cc1OC1CCOC1` (stereo unspecified) [Afatinib (BIBW2992)] + CN(C)C/C=C/C(=O)Nc1cc2c(Nc3ccc(F)c(Cl)c3)ncnc2cc1O[C@H]1CCOC1 [Afatinib], the “cell viability of combination” value is 44.6 in the experiment on HCI01 [3], 21.3 in the experiment with UCD52 [4] and 32.4 with WHIM2.
For the compound `O=C(c1ccc(F)c(F)c1Nc1ccc(I)cc1F)N1CC(O)(C2CCCCN2)C1` (stereo unspecified) [Cobimetinib] + CC(C)C[C@H](NC(=O)[C@H](CCc1ccccc1)NC(=O)CN1CCOCC1)C(=O)N[C@@H](Cc1ccccc1)C(=O)N[C@@H](CC(C)C)C(=O)[C@@]1(C)CO1 [Carfilzomib], the “cell viability of combination” value with HCI01 [1] was determined as 65.6; with UCD52 [2], 44.7; with WHIM30, 24.7.
The corresponding values for `Cl.Cl.O=C1c2c(O)ccc(O)c2C(=O)c2c(NCCNCCO)ccc(NCCNCCO)c21` [Mitoxantrone HCl] + CC(C)C[C@H](NC(=O)[C@H](CCc1ccccc1)NC(=O)CN1CCOCC1)C(=O)N[C@@H](Cc1ccccc1)C(=O)N[C@@H](CC(C)C)C(=O)[C@@]1(C)CO1 [Carfilzomib] are 74.1, 30 and 5.21.
Take `CC(C)COc1ccc(CNC(=O)N(Cc2ccc(F)cc2)C2CCN(C)CC2)cc1` [Pimavanserin] + CC(C)C[C@H](NC(=O)[C@H](CCc1ccccc1)NC(=O)CN1CCOCC1)C(=O)N[C@@H](Cc1ccccc1)C(=O)N[C@@H](CC(C)C)C(=O)[C@@]1(C)CO1 [Carfilzomib]: the results for the “cell viability of combination” value with HCI01 [1], in the experiment on UCD52 [2] and with WHIM30 were 76.1, 62.4 and 15.8, respectively.
As to `CC(CCC(=O)O)C1CCC2C3CCC4CC(O)CCC4(C)C3CCC12C` (stereo unspecified) [Lithocholic Acid] + CC(C)C[C@H](NC(=O)[C@H](CCc1ccccc1)NC(=O)CN1CCOCC1)C(=O)N[C@@H](Cc1ccccc1)C(=O)N[C@@H](CC(C)C)C(=O)[C@@]1(C)CO1 [Carfilzomib], the “cell viability of combination” value was 67.4 with HCI01 [1], 60.5 in the experiment on UCD52 [2] and 21.6 in the experiment on WHIM30.
Turning to `CC(C)(C)c1ccc(C(O)CCCN2CCC(C(O)(c3ccccc3)c3ccccc3)CC2)cc1` (stereo unspecified) [Terfenadine] + CN(C)C/C=C/C(=O)Nc1cc2c(Nc3ccc(F)c(Cl)c3)ncnc2cc1O[C@H]1CCOC1 [Afatinib], the figures for the “cell viability of combination” value in the experiment with HCI01 [3], with UCD52 [4] and with WHIM2 were 52.8, 59.1 and 51.1, respectively.
The matching figures for `COCCn1c2c([n+](Cc3cnccn3)c1C)C(=O)c1ccccc1C2=O.[Br-]` + CN(C)C/C=C/C(=O)Nc1cc2c(Nc3ccc(F)c(Cl)c3)ncnc2cc1O[C@H]1CCOC1 [Afatinib]: 18.3, 15.2 and 11.8.
Consider `CNC(=O)c1cc(Oc2ccc(NC(=O)Nc3ccc(Cl)c(C(F)(F)F)c3)cc2)ccn1.Cc1ccc(S(=O)(=O)O)cc1` [Sorafenib Tosylate] + CC(C)C[C@H](NC(=O)[C@H](CCc1ccccc1)NC(=O)CN1CCOCC1)C(=O)N[C@@H](Cc1ccccc1)C(=O)N[C@@H](CC(C)C)C(=O)[C@@]1(C)CO1 [Carfilzomib], for which the “cell viability of combination” value in the experiment on HCI01 [1] worked out at 70.3; in the experiment with UCD52 [2], 52.6; in the experiment with WHIM30, 19.5.
`O=C(O)CO.[NH2-].[NH2-].[Pt+2]` [Nedaplatin] + CN(C)C/C=C/C(=O)Nc1cc2c(Nc3ccc(F)c(Cl)c3)ncnc2cc1O[C@H]1CCOC1 [Afatinib]: the “cell viability of combination” value in the experiment with HCI01 [3] is 49.9; in the experiment with UCD52 [4], 82.6; in the experiment on WHIM2, 48.5.
Turning to `CN(C)CC=CC(=O)Nc1cc2c(Nc3ccc(F)c(Cl)c3)ncnc2cc1OC1CCOC1` (stereo unspecified) [Afatinib (BIBW2992)] + CC(C)C[C@H](NC(=O)[C@H](CCc1ccccc1)NC(=O)CN1CCOCC1)C(=O)N[C@@H](Cc1ccccc1)C(=O)N[C@@H](CC(C)C)C(=O)[C@@]1(C)CO1 [Carfilzomib], the “cell viability of combination” value with HCI01 [1] worked out at 63.1; in the experiment with UCD52 [2] it was 26.2; with WHIM30, 12.3.
The matching figures for `C[C@H]1O[C@@H](O[C@H]2[C@@H](O)C[C@H](O[C@H]3[C@@H](O)C[C@H](O[C@H]4CC[C@@]5(C)[C@H](CC[C@@H]6[C@@H]5C[C@@H](O)[C@]5(C)[C@@H](C7=CC(=O)OC7)CC[C@]65O)C4)O[C@@H]3C)O[C@@H]2C)C[C@H](O)[C@@H]1O` [Digoxin] + CC(C)C[C@H](NC(=O)[C@H](CCc1ccccc1)NC(=O)CN1CCOCC1)C(=O)N[C@@H](Cc1ccccc1)C(=O)N[C@@H](CC(C)C)C(=O)[C@@]1(C)CO1 [Carfilzomib]: 40.7, 16.9 and 4.55.
The matching figures for `CC[C@H](C)[C@H]1O[C@]2(CC[C@@H]1C)C[C@@H]1C[C@@H](C/C=C(\C)[C@@H](O[C@H]3C[C@H](OC)[C@@H](O[C@H]4C[C@H](OC)[C@@H](O)[C@H](C)O4)[C@H](C)O3)[C@@H](C)/C=C/C=C3\CO[C@@H]4[C@H](O)C(C)=C[C@@H](C(=O)O1)[C@]34O)O2` [Ivermectin] + CC(C)C[C@H](NC(=O)[C@H](CCc1ccccc1)NC(=O)CN1CCOCC1)C(=O)N[C@@H](Cc1ccccc1)C(=O)N[C@@H](CC(C)C)C(=O)[C@@]1(C)CO1 [Carfilzomib]: 92.6, 43 and 20.6.
In the case of `CO[C@@]12[C@H](COC(N)=O)C3=C(C(=O)C(C)=C(N)C3=O)N1C[C@@H]1N[C@@H]12` [Mitomycin C] + CC(C)C[C@H](NC(=O)[C@H](CCc1ccccc1)NC(=O)CN1CCOCC1)C(=O)N[C@@H](Cc1ccccc1)C(=O)N[C@@H](CC(C)C)C(=O)[C@@]1(C)CO1 [Carfilzomib], the “cell viability of combination” value with HCI01 [1] turned out to be 51.1; in the experiment on UCD52 [2], 64; with WHIM30, 23.5.
The matching figures for `COC(=O)C1=C(C)NC(C)=C(C(=O)OC2CCCN(Cc3ccccc3)C2)C1c1cccc([N+](=O)[O-])c1.Cl` (stereo unspecified) [Benidipine HCl] + CC(C)C[C@H](NC(=O)[C@H](CCc1ccccc1)NC(=O)CN1CCOCC1)C(=O)N[C@@H](Cc1ccccc1)C(=O)N[C@@H](CC(C)C)C(=O)[C@@]1(C)CO1 [Carfilzomib]: 106, 57.7 and 13.6.

For the origin of these results see the supplement of paper PMC6992640.
